An excerpt weighted towards active compounds, which were near 3.9% of everything screened.
D1 antag = antagonists of human D1 dopamine receptor | P21728 | HEK293 TREx D1 cells, calcium flux, dopamine EC80; active compounds read low | activity change, negative = inhibition, % at 10 µM | 3.2% of 360,000 active | AID 504652; in the data active = activity change below about -30%; note: % is set by controls: 0 for no effect and ±100 for the full control effect
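HEK293 T-REx cells expressing inducible, force-coupled D1 receptor; no-wash Ca dye, 30–90 min RT. Cmpd → 180 s read at 1 Hz → EC80 DA → 180 s read.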
USP2a inh = blocks human ubiquitin-specific protease USP2a. AID 463254. 0.01% of 330,000 active. Potency, µM (titrated, usually from 38.3 µM), inactives show at the highest dose activity change, negative = inhibition, most hits filed as inhibitors. USP2 core, Ub-CHOP2 coupled fluorogenic reporter, 485/531;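 note: potency is the fitted concentration of half-maximal effect; plate controls were DMSO wells for no effect and full inhibition by NEM control for full effect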
Target sequence (O75604 whole entry, looked up): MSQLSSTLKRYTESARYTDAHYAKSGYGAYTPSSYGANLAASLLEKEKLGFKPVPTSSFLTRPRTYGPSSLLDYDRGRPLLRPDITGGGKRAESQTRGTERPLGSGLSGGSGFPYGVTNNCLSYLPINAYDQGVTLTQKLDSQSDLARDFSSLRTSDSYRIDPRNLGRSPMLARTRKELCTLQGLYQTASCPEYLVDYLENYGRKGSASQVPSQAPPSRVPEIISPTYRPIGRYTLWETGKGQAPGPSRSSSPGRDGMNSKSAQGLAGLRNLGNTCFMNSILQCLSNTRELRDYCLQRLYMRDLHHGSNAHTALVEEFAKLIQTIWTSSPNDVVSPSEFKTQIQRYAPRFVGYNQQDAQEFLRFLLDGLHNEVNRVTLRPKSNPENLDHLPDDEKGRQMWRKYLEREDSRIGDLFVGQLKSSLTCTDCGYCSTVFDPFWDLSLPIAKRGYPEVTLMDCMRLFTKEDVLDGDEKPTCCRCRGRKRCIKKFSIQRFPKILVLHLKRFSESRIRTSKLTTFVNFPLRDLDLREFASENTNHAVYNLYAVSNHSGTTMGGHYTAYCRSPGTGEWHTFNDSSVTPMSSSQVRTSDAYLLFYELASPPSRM
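USP2 core (10nM final) preincubated 30min RT with compound in 20mM Tris-HCl pH 8.0, 2mM CaCl2, 2mM beta-mercaptoethanol, 0.05% CHAPS; 25nM Ub-CHOP2 plus 25nM reporter substrate added, fluorescence (Ex485/Em531) read after 60min.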
Eya2 phos inh = blocks the phosphatase activity of human Eya2; O00167; recombinant Eya2, OMFP fluorescence dephosphorylation (OMFP is methylfluorescein phosphate); Potency, µM (doses to about 76.9 µM), inactives show at the highest dose activity, negative = inhibition, hits mostly inhibitors; 0.006% of 330,000 active; AID 488837; note: potency is the fitted concentration of half-maximal effect; % is set by controls: 0 for no effect and ±100 for the full control effect
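Eya2 protein (added as 0.2 uM solution) was preincubated with compound for 10 min at ambient temperature in 50 mM HEPES pH 7.5, 50 mM NaCl, 5 uM MgCl2, 0.05% BSA, 1 mM DTT. OMFP (added at 50 uM) then reacted 10 min; fluorescence read at 485/525 nm.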
D1 PAM = human D1 dopamine receptor positive modulation. P21728. HEK293 TREx D1 cells, calcium flux, dopamine EC20 potentiation. potentiation, % at 10 µM. 0.036% of 360,000 active; in the data active = potentiation above about 30%; note: 0% is about no effect
GALK inhibitor = blocks human galactokinase activity; 0.007% of 270,000 active; Purified GALK, Kinase-Glo residual ATP luminescence; AID 1868; Potency, µM (doses to about 57.5 µM), inactives show at the top dose activity change, negative = inhibition, actives largely listed as inhibitors; note: potency is the fitted concentration of half-maximal effect; % is set by controls: 0 for no effect and ±100 for the full control effect
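GALK at 5 nM final was combined with compound, 35 uM ATP and 100 uM galactose in HEPES pH8.0 with MgCl2 and DTT. The reaction ran one hour at room temperature before luminescent ATP detection.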
D1 ag = human D1 receptor agonism; P21728; HEK293 T-REx D1 cells, calcium flux, agonist mode; activation, % at 2 µM; 1% of 360,000 active; AID 504660; in the data active = activation above about 30%; note: 0% is about no effect
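Tetracycline-induced HEK293 TREx D1 cells, force-coupled to calcium signalling, were dye-loaded with a no-wash calcium kit. Compound was pin-added after a 10 s baseline. Fluorescence was read kinetically at 1 cycle/s for 180 s, with calcium rises flagged as agonism.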
Starred values were filed as active, the others as inactive; u = inconclusive; x = not tested or not shown; ! = repeats disagree; [ ] = dose if it differs, or a comment. Unless noted, calls come from the whole dose curve; as a rule, active = well fitted inhibition curve with a large enough effect; inconclusive = small, poorly fitted or top-dose-only effect, or effect the other way; inactive = flat fitted curve, though single readings scatter.

SMILES	D1 antag	USP2a inh	Eya2 phos inh	D1 PAM	GALK inhibitor	D1 ag
C=CCNc1nc(N)c(C(=C(C#N)C#N)c2ccc(Br)cc2)s1	-32*	1%	-5%	-13	2%	1
Cc1c(Cl)cccc1NC(=O)Nc1nnc(N(C)C2CCCCC2)s1	0	x	x	-2	x	0
O=C(Nc1cccc(F)c1)Nc1cnccn1	-31*	0%	9%	-6	-3%	6
COc1ccc(/C=C/C(=O)OCC(=O)NCCC2=CCCCC2)cc1	-37*	2%	-4%	-4	0%	8
Cc1ccc(NC(=O)c2oc3ccc(S(=O)(=O)N4CCC5(CC4)OCCO5)cc3c2C)cc1C	-32*!	1%	0%	-3	x	-2
COc1ccc(Br)cc1/C=c1\sc2nc(-c3ccco3)nn2c1=O	-3	-8%	-11%	2	-8%	4
O=C(NC(=O)c1ccccc1O)c1ccc(C(F)(F)F)cc1	-27	2%	3%	-5	4%	37*
Cc1ccc(-n2c(=O)c3sc4ccccc4c3n(CC(=O)NC3CCCC3)c2=O)cc1C	-45*	x	x	0	x	3
Cc1cc2c(s1)c1cnn(Cc3ccc(Br)cc3)c(=O)c1n2C	5	x	x	3	x	1
CCOc1ccc(CCNC(=O)c2ccc(Cl)c(S(=O)(=O)N3CCOCC3)c2)cc1OCC	1	-1%	-11%	-4	x	2
CCOC(=O)CSc1nc(-c2ccc(Cl)cc2)cc(C(F)(F)F)c1C#N	6	x	x	1	x	29
O=c1cc(-c2ccccc2F)[nH]c2cc3c(cc12)OCO3	x	x	5%	x	x	x
COc1ccccc1N=c1scc(-c2ccc(S(=O)(=O)N3CCCC3)cc2)n1C	-34*	x	x	-1	x	21
Cc1ccc(S(=O)(=O)NNC(=O)Nc2ccc(C)c(C)c2)c(C)c1	-35*	-2%	5%	-3	5%	1
COc1ccc(NC(=O)CSc2nc(-c3ccc(OC)cc3)cc(=O)[nH]2)cc1	7	x	x	-4	x	57*
COc1ccc(Br)c(C(=O)N(C)CC(=O)Nc2ccc(N3CCOCC3)cc2)c1	-51*	1%	-5%	-3	x	0
Cc1ccc2occ(CC(=O)N(Cc3ccc(Cl)cc3)Cc3ccco3)c2c1	-26	x	x	21	x	90*
COC(=O)c1ccc(NC(=O)CSc2nc3ccc(OC)cc3[nH]2)cc1	-57*	x	x	-4	x	17
O=C1CCCC2=C1C(c1ccncc1)Nc1ccccc1N2 (configuration not stated)	6	2%	5%	-6	3%	0
CCOc1ccccc1NC(=O)c1sc2nc3c(cc2c1N)CN(Cc1ccccc1)CC3	16	x	x	-4	x	55*
O=C(CSc1nc2nc3c(cc2c(=O)n1-c1ccccc1)CCCC3)Nc1ccccc1	-10	-1%	-1%	-7	0%	3
Cc1cc(C)cc(C(=O)N(NC(=O)Nc2ccc(Cl)cc2)C(C)(C)C)c1	-30*	3%	-4%	-5	-3%	26
O=C(NCc1ccc(F)cc1)c1ccc(CSc2nc3ccncc3n2Cc2ccc(F)cc2)cc1	4	x	x	-5	x	5
O=C(OCC(=O)N1CCN(c2ccccc2)CC1)c1ccccc1[N+](=O)[O-]	-36*	-6%	-11%	-16	x	3
CCCc1cc(=O)n2[nH]c(NCc3ccccc3Cl)nc2n1	0	2%	20%	2	-5%	3
SMILES	D1 antag	USP2a inh	Eya2 phos inh	D1 PAM	GALK inhibitor	D1 ag
CCn1c(C(=O)NCc2ccc(OC)cc2)cc2sc(Cl)cc21	7	x	x	0	x	4
Cc1ccc(-n2c3c(c(=O)[nH]c2=O)C(NC(=O)c2ccccc2C)(C(F)(F)F)C(=O)N3)cc1 (configuration not stated)	5	x	x	-6	x	1
Cc1ccc(NC(=O)c2cccc(NC(=O)N3CCSc4ncccc43)c2)cc1Cl	4	x	x	-2	x	2
CCCCn1c(C)cc2c(c1=O)C1O[C@](c3ccsc3)(Cc3ccccc31)O2	5	2%[7.66 µM]	-4%[15.4 µM]	4	x	2
OC(CN1CCCCC1)Cn1c2ccccc2c2cc(Br)ccc21 (configuration not stated)	-63*	0%	-4%	-5	1%	45*
C=CCc1ccccc1OCC(O)CN1CCN(CCN2C(=O)c3cccc4cccc(c34)C2=O)CC1 (configuration not stated)	-69*	-14%	-11%	-8	2%	6
COc1ccccc1CN1C(=O)C(=O)c2cccc(C)c21	-1	x	x	-2	x	-3
CC(C)(C)OC(=O)N1CCC(c2c(C(=O)NCCN3CCCC3)cnn2-c2ccc(Cl)cc2)CC1	-3	x	x	3	x	0
CCOC(=O)C1=C(O)C(=O)N(c2ccc(S(N)(=O)=O)cc2)C1c1ccc(Cl)cc1 (configuration not stated)	-38*	0%	9%	0	0%	0
Cc1ccc(NC(=O)Cn2c(=O)n(CCCS(=O)(=O)C3CCCCC3)c(=O)c3ccccc32)cc1F	3	x	x	-1	x	2
O=C(CCC(=O)c1ccc(F)cc1)Nc1cc(Cl)cc(Cl)c1	-41*	1%	-15%	-3	x	20
Cc1ccc(F)cc1NC(=O)CCOc1ccccc1	-31*	9%	8%	-7	1%	6
Cn1cc(CNC(=O)c2cc(-c3ccccc3)nc3ccc(Br)cc23)cn1	-34*	5%	-1%	-1	x	2
COc1ccc(/C=N/NC(=O)CCC(=O)Nc2ccccc2)cc1OC	2	0%	-10%	-1	0%	1
CC(=O)NCCNC(=O)c1ccc2c(=O)n(CCc3ccccc3)c(=O)[nH]c2c1	-67*	x	x	-2	x	0
C=Cc1ccc(Cn2c(=O)cc(C)c3c(C)nn(C)c32)cc1	-29	x	x	7	x	51*
CCOc1ccc(OCC)c(Nc2nc3ccc(Cl)cc3n3cnnc23)c1	-36*	x	x	0	x	1
Clc1ccc(-c2nnnn2-c2ccc(Cl)cc2)cc1	-9	0%	-5%	-17	4%	1
COc1ccc(CNC(=O)C2=CC(c3ccc(C)cc3)=NS(=O)(=O)N2C)cc1	-34*	2%	-8%	-19	x	-1
CC1Cc2cc(S(=O)(=O)NCCc3ccccc3)ccc2N1C(=O)C1CCC1 (configuration not stated)	-20	x	x	-2	x	11
CC(Sc1nc2c(c(=O)[nH]1)CCCC2)C(=O)Nc1cc(C(F)(F)F)ccc1Cl (configuration not stated)	13	x	x	0	x	0
